Compound activity as filed in PubChem BioAssay.
SMN2 splice enh: increases expression of the SMN2 splice variant | HEK293 SMN2-luciferase splicing reporter, luminescence, 30-36 h | Potency, µM (top dose mostly 46.1 µM), most hits filed as activators | 210,000 tested, 2.8% active; further: nearly all actives have a fitted effect of over 55% in size
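HEK293 cells carry an SMN2 […]–luciferase reporter in which exon 7 inclusion puts luciferase in frame. Cells were plated 10-12 h before compound addition, then incubated 30-36 h at 37C. ONE-Glo luminescence was read; sodium butyrate at 4.5 mM final served as control.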
FLuc modulator: firefly luciferase modulation, counter-screen for miR-21 project; P08659; purified FLuc, Km substrates, luminescence inhibition; Potency, µM (top dose mostly 57.5 µM), most hits filed as inhibitors; 360,000 tested, 6.9% active; further: nearly all actives have a fitted effect of over 55% in size
Target sequence (P08659 whole entry, looked up): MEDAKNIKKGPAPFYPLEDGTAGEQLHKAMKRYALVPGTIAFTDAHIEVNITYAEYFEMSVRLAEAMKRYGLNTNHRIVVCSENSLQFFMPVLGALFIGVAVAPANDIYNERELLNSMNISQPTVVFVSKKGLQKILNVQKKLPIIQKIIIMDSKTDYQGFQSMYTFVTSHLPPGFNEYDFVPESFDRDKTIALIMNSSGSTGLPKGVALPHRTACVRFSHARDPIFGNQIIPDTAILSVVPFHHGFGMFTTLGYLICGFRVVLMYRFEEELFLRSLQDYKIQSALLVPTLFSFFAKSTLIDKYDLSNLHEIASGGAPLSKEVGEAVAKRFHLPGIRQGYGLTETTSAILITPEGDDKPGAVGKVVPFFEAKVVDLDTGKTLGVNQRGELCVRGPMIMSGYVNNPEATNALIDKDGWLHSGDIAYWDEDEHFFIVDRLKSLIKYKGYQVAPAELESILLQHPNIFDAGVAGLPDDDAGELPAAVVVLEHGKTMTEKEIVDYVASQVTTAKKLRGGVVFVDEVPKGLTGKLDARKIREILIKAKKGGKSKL
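Purified P. pyralis luciferase (10nM final) with 10uM D-luciferin and 10uM ATP (Km levels) in 50mM Tris acetate pH 7.5, 10mM Mg acetate, 0.01% Tween-20, 0.05% BSA; qHTS 6-point titration, ~60 µM downward; luminescence read.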
ELG1 genotox: induces genotoxicity in HEK293T cells with luciferase-tagged ELG1; HEK293T ELG1-luciferase reporter, luminescence, 16 h; Potency, µM (doses to about 46 µM), most hits filed as activators; 330,000 tested, 1.3% active; further: nearly all actives have a fitted effect of over 60% in size
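Step 1: seed 2,000 HEK293T ELG1-luciferase cells per well. Step 2: add compound or DMSO, incubate 16 hr at 37 °C. Step 3: ONE-Glo, 30 min at room temperature, read luminescence.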
Rab9 promoter act: activates the Rab9 promoter; Huh7 Rab9 promoter-luciferase reporter, luminescence, 24 h; Potency, µM (titrated, usually from 9.22 µM), actives largely listed as activators; 320,000 tested, 2.8% active; further: nearly all actives have a fitted effect of over 60% in size
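Cell-based reporter: Huh7 stable for Rab9 promoter-driven luciferase, plated in reduced-serum medium with 10% FBS at 1500 cells/well, compound-treated 24 h at 37 °C, luminescence read after 10 min reagent.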
ELG1 repair inh: blocks ELG1-dependent DNA repair in HEK293T cells. HEK293T ELG1-luciferase reporter, luminescence, 16 h; DNA damage induced by 5-fluorouridine. Potency, µM (titrated, usually from 46.1 µM), actives largely listed as inhibitors. AID 504467. 330,000 tested, 2.3% active; further: nearly all actives have a fitted effect of over 55% in size
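DMSO vehicle served as the neutral condition. Each well held 2,000 cells given 5-fluorouridine plus compound; after 16 hr at 37 °C/5% CO2, ONE-Glo was added and luciferase measured 30 min later.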
NPC1 promoter act: NPC1 promoter activation | AID 485313 | Huh7 NPC1 promoter luciferase reporter, 24 h | 320,000 tested, 2.4% active | Potency, µM (titrated, usually from 9.22 µM), most hits filed as activators; further: nearly all actives have a fitted effect of over 60% in size
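Compounds in DMSO were transferred onto Huh7 NPC1-luciferase reporter cells pre-incubated 2 h; after 24 h at 37 °C, Amplite reagent was dispensed and luminescence recorded 10 min later.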
ELG1 FLuc counter: luciferase inhibition in cell-free luciferin readout for ELG1 hits. shares compounds with ELG1 repair inh. cell-free firefly luciferase luminescence counter-screen, ViewLux. Potency, µM (titrated, usually from 46.1 µM), most hits filed as inhibitors. 350 tested, 3% active
ELG1 Luc conf: confirmation of human ELG1-dependent DNA repair inhibitors. Potency, µM (doses to about 46.1 µM), usual class: inhibitors. HEK293T ELG1-luciferase levels, luminescence; cells co-treated with 5-fluorouridine. shares compounds with ELG1 repair inh. 670 tested, 68% active. AID 624248; further: nearly all actives have a fitted effect of over 55% in size
ELG1 MMS Luc: confirmation of human ELG1 repair inhibitors, MMS stimulated | shares compounds with ELG1 repair inh | HEK293T luciferase-tagged ELG1 level, MMS stimulated | Potency, µM (doses to about 46.1 µM), hits mostly inhibitors | 670 tested, 53% active | AID 624249; further: nearly all actives have a fitted effect of over 60% in size
ELG1 5-FU: confirmation of ELG1 repair inhibitors: viability with 5FU; shares compounds with ELG1 repair inh; cell viability with 5-FU, ELG1-dependent repair; Potency, µM (doses to about 46.1 µM), hits mostly cytotoxic; 670 tested, under 10 active; AID 624250;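 further: ELG1-luc HEK293T cells cotreated with 5-fluorouridine at 10 µM final; viability measured 16 h after compound addition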
ELG1 MMS cell: confirmation of ELG1 repair inhibitors: viability with MMS | shares compounds with ELG1 repair inh | Cell viability with MMS, ELG1-dependent DNA repair | 670 tested, 33% active | Potency, µM (highest dose often 46.1 µM), actives largely listed as cytotoxic;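 further: ELG1-luc HEK293T cells co-treated with 10 µM MMS; viability read 16 h after compound addition; nearly all actives have a fitted effect of over 60% in size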
Cell viab unstim: counter-screen for ELG1 repair inhibitors: unstimulated cell viability; 900 tested, 8% active; cell viability counter-screen, unstimulated, luminescence; shares compounds with ELG1 repair inh; AID 624252; Potency, µM (highest dose often 45.9 µM), most hits filed as cytotoxic;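 further: compound exposure lasted 16 hours before reading; nearly all actives have a fitted effect of over 55% in size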
FLuc enzyme: firefly luciferase inhibition counter-screen | purified firefly luciferase, luminescence counter-screen | AID 624253 | Potency, µM (highest dose often 57.5 µM), hits mostly inhibitors | shares compounds with ELG1 repair inh | 350 tested, 10% active
Hits are given with their value; – = inactive; ? = inconclusive; · = not tested or not shown; [ ] = dose if it differs, or a comment. Most compounds without a hit are left out; they make up all but 9.3% or so of the library. The call rests on the fitted dose curve; in most records, active means well fitted curve in the direction sought with a large enough effect; inconclusive means small, poorly fitted or top-dose-only effect, or another doubt; inactive means no such curve, though single readings can be large; an effect the other way counts as inactive or inconclusive.

SMILES | SMN2 splice enh | FLuc modulator | ELG1 genotox | Rab9 promoter act | ELG1 repair inh | NPC1 promoter act | ELG1 Luc conf | ELG1 MMS Luc | ELG1 5-FU | ELG1 MMS cell | Cell viab unstim | others
CCCCc1ccc(S(=O)(=O)NC2CCS(=O)(=O)C2)cc1 (stereo unspecified) | · | – | – | – | 3.7µM | – | – | 11µM | – | 11µM | –
CN1CCCN(C(=O)CC2(CC(=O)O)CCCCC2)CC1 | · | – | – | – | – | – | · | · | · | · | ·
CCOc1cc(/C=N/NC(N)=O)cc(Br)c1OCc1ccccc1 | – | – | – | – | – | – | · | · | · | · | ·
COC(=O)[C@]1(C)N[C@H](CN(C)C(=O)Nc2ccccc2)[C@@H]2C(=O)N(C)C(=O)[C@@H]21 | · | · | – | · | – | · | · | · | · | · | ·
Cc1cc(F)ccc1NC(=O)CN(C)S(=O)(=O)c1ccc(C(=O)N2CCOCC2)s1 | · | – | · | · | · | · | · | · | · | · | ·
C=CCn1c(Oc2ccccc2F)nc2c1c(=O)n(C)c(=O)n2C | · | – | – | – | 4.1µM | – | 18µM | 20µM | ? | – | –
COc1ccc2c(c1)C(=O)[C@@H](OC(=O)NCCc1ccc(OC)c(OC)c1)[C@H](c1ccc(OC)c(Br)c1)O2 | – | · | · | · | · | · | · | · | · | · | ·
Nc1cc(=O)[nH]c(SCc2ccc(Cl)cc2Cl)n1 | · | – | – | – | 4.1µM | – | – | 2.8µM | – | 4µM | –
O=C(O)/C=C\C(=O)Nc1ccc(OC(F)F)cc1 | – | ? | – | – | – | – | · | · | · | · | ·
Cc1ccccc1OCC(=O)Nc1ccc(C)c(S(=O)(=O)N2CCCCCC2)c1 | · | – | ? | – | 1.3µM | – | 28µM | 6.3µM | ? | 8.9µM | –
COc1ccc(Cc2nc3ccc(C(=O)N(C)Cc4nccs4)cc3o2)cc1OC | · | – | – | – | 4.1µM | – | ? | 2.2µM | – | 7.9µM | ?
CCC(C)[C@H]1CNCCN1CCc1cc(C(F)(F)F)cc(C(F)(F)F)c1 (stereo partly specified) | · | – | – | – | 3.5µM | – | – | 22µM | ? | 22µM | ?
CCn1c(CSc2nc(C)cc(C)n2)nnc1SCC(=O)Nc1nc(-c2ccccc2)cs1 | – | –[2.3 µM] | – | – | – | – | · | · | · | · | ·
O=C(NCc1ccco1)/C(=C\c1ccc(F)cc1)NC(=O)c1ccco1 | · | – | – | – | ? | – | · | · | · | · | ·
O=C(Oc1ccc([N+](=O)[O-])cc1)C1CC(=O)N(c2ccc3c(c2)OCCO3)C1 (stereo unspecified) | · | · | – | · | ? | · | · | · | · | · | ·
CCOP(=O)(OCC)C(NC(=O)c1cc([N+](=O)[O-])cc([N+](=O)[O-])c1)C(F)(F)F (stereo unspecified) | · | – | – | – | – | – | · | · | · | · | ·
CN1CCc2c(sc(NC(=O)Cc3ccccc3)c2C(N)=O)C1 | · | – | – | – | – | – | · | · | · | · | ·
